These results are taken from the supplement of paper PMC10503962.

The assay relates to Trichuris muris adult worms. Briefly: mean motility score (Paragon pixel variance) of adult worms (arbitrary units); higher = more motile worms, i.e. less anthelmintic effect; extreme values may be limits of the assay. Conditions: 100 µM; 24 h. The procedure, abridged: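 Single adult Trichuris muris worms, collected from infected NOD SCID mice, were placed in 96-well plates with 100 μL RPMI-1640 plus antibiotics and drug at 100 μM (1% v/v DMSO), then kept at 37°C and 5% CO2 for 24 h. Plates were filmed on an automated phenotyping platform (200 frames, 100 ms apart). Motility score came from Paragon pixel-variance analysis, averaged across replicate wells. Each drug had three worms in three wells, run on three separate occasions, with vehicle and positive controls.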

`COc1ccccc1OCCNCC(O)COc1cccc2[nH]c3ccccc3c12` (stereo not given) [carvedilol] came in with a mean motility score of 35.7. On to `COCCOC(=O)C1=C(C)NC(C)=C(C(=O)OC(C)C)C1c1cccc([N+](=O)[O-])c1` (stereo not given) [nimodipine], for which the mean motility score amounted to 112. The figure for `CC(CCc1ccc(O)cc1)NCCc1ccc(O)c(O)c1` (stereo not given) [dobutamine] is 2870; for `CNCc1ccc(-c2[nH]c3cc(F)cc4c3c2CCNC4=O)cc1` [rucaparib] it is 1130; for `CCCN1CCCC[C@H]1C(=O)Nc1c(C)cccc1C` [ropivacaine] it is 2600. As for `C[C@@H](c1ncncc1F)[C@](O)(Cn1cncn1)c1ccc(F)cc1F` [voriconazole], the mean motility score came out at 4350. To `CC(C)[C@H](N)C(=O)OCCOCn1cnc2c(=O)nc(N)[nH]c21.Cl` [valacyclovir hydrochloride] belongs 4300; to `CC(=O)Nc1c(I)c(NC(C)=O)c(I)c(C(=O)O)c1I` [diatrizoic acid], 1110. The figure for `Cc1c(N(C)C)c(=O)n(-c2ccccc2)n1C` [aminopyrine] is 2250; for `CN1CCN(CC/C=C2/c3ccccc3Sc3ccc(S(=O)(=O)N(C)C)cc32)CC1` [thiothixene] it is 1030; for `CCN(CC)CCNC(=O)c1cc(Cl)c(N)cc1OC` [metoclopramide] it is 3210.

`O=C1c2ccccc2C(=O)C1c1ccccc1` [phenindione]: the mean motility score stood at 4420. To `O=C(CCCN1CCC(O)(c2ccc(Cl)cc2)CC1)c1ccc(F)cc1` [haloperidol] belongs 2820; to `Cc1[nH]c2ccccc2c1CCNCc1ccc(/C=C/C(=O)NO)cc1` [panobinostat], 2620. In the case of `CC[C@H](Nc1ncnc2[nH]cnc12)c1nc2cccc(F)c2c(=O)n1-c1ccccc1` [idelalisib], the mean motility score is 3590. The figure for `CC(C)c1ccc2oc3nc(N)c(C(=O)O)cc3c(=O)c2c1` [amlexanox] is 1570; for `O=C(O)/C=C/C(=O)O` [fumaric acid] it is 3100. The figure for `CO[C@H]1/C=C/O[C@@]2(C)Oc3c(C)c(O)c4c(O)c(c(/C=N/N5CCN(C)CC5)c(O)c4c3C2=O)NC(=O)/C(C)=C\C=C\[C@H](C)[C@H](O)[C@@H](C)[C@@H](O)[C@@H](C)[C@H](OC(C)=O)[C@@H]1C` [rifampicin] is 1330; for `Cc1ccc(-c2cc(C(F)(F)F)nn2-c2ccc(S(N)(=O)=O)cc2)cc1` [celecoxib] it is 0; for `CC1CCc2c(N3CCC(O)CC3)c(F)cc3c(=O)c(C(=O)O)cn1c23` (stereo not given) [nadifloxacin] it is 2660. Compound `Nc1ncnc2c1ncn2[C@@H]1O[C@H](CO)[C@@H](O)[C@H]1O` [adenosine] returned a mean motility score of 3520. The figure for `C[C@]12C=CC(=O)C=C1CC[C@@H]1[C@@H]2[C@@H](O)C[C@@]2(C)[C@H]1CC[C@]2(O)C(=O)CO` [prednisolone] is 659; for `CCN(CC)CCOc1ccc2nc(N(C)C)sc2c1.Cl.Cl` [diamthazole dihydrochloride] it is 4190; for `CC/C(=C(\c1ccccc1)c1ccc(OCCN(C)C)cc1)c1ccccc1` [tamoxifen] it is 165. To `O=c1ccc2ccccc2o1` [coumarin] belongs 3690; to `CC(=O)Nc1ccc(O)cc1` [acetaminophen], 2180; to `O=C(COc1ccc(Cl)cc1)N1CCN(Cc2ccc3c(c2)OCO3)CC1` [fipexide], 241. To `CNC[C@H](O)c1ccc(O)c(O)c1` [epinephrine] belongs 3270; to `CCC(NC(C)C)C(O)c1ccc(O)c2nc(O)ccc12.Cl` (stereo not given) [procaterol hydrochloride], 2060. For `COc1cc(C(=O)NS(=O)(=O)c2ccccc2C)ccc1Cc1cn(C)c2ccc(NC(=O)OC3CCCC3)cc12` [zafirlukast], the mean motility score turned out to be 0. For `CCOc1cc(N)c(Cl)cc1C(=O)NCC1CN(Cc2ccc(F)cc2)CCO1` (stereo not given) [mosapride], the mean motility score was 2610. The figure for `NS(=O)(=O)c1cc2c(cc1Cl)NCNS2(=O)=O` [hydrochlorothiazide] is 3580; for `Cn1cnc([N+](=O)[O-])c1Sc1ncnc2nc[nH]c12` [azathioprine] it is 3550; for `O=C(CCCN1CC=C(n2c(O)nc3ccccc32)CC1)c1ccc(F)cc1` [droperidol] it is 2120. The figure for `CN(C)[C@@H]1C(O)=C(C(N)=O)C(=O)[C@@]2(O)C(O)=C3C(=O)c4c(O)cccc4[C@@](C)(O)[C@H]3[C@H](O)[C@@H]12` [oxytetracycline] is 2120.
